Compound activity as filed in PubChem BioAssay.
Shown are actives, neighbours in structure and some others; about 3.5% of the full set was active somewhere.
TEAD-YAP block: TEAD-YAP interaction inhibition | HEK-TIYL cells, TEAD-Gal4/YAP UAS-luciferase luminescence | inhibition, % at 9.12 µM | actives 1.4% (n = 640,000); in the data active = inhibition above about 32%;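 also: 0% = median of test compound wells and 100% = reference inhibitor wells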
GPR151 activ: human GPR151 activation; Q8TDV0; PathHunter beta-arrestin GPR151 cells, luminescence; activation, % at 11.2 µM; actives 1% (n = 650,000); AID 1508602; in the data active = activation above about 4.9%;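 also: 0% = median of compound wells and 100% = cells with positive control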
FBW7 act: human FBW7 E3 ligase activation, primary screen. Q969H0. AlphaScreen FBW7–phospho-cyclin E peptide binding, activator screen. normalized activity (activation), % at 26.1 µM. actives 0.13% (n = 650,000). AID 1259310; in the data active = normalized activity above about 1.9%;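 also: purified mutant Fbw7 with reduced substrate affinity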
MITF inh: blocks human microphthalmia-associated transcription factor; O75030; inhibition, % at 2.6 µM; AlphaScreen MITF homodimerization, bead proximity signal; actives 0.91% (n = 650,000); in the data active = inhibition above about 50%;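 also: 0% = vehicle wells with protein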
Target sequence (O75030 whole entry, looked up): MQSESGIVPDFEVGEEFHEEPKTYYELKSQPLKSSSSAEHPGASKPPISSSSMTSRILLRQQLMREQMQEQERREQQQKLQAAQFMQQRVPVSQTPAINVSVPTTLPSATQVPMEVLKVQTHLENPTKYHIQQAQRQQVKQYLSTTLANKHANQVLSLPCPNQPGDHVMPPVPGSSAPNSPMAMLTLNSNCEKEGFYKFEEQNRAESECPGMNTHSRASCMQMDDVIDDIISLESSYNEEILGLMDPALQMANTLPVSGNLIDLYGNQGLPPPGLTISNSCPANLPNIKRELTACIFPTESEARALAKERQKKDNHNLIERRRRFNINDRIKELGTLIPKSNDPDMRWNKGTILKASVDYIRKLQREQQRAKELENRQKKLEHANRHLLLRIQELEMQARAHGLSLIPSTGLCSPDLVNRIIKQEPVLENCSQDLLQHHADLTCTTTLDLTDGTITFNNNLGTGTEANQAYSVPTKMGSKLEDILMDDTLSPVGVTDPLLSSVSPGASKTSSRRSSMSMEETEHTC
* hit, by the source's call.

SMILES | TEAD-YAP block | GPR151 activ | FBW7 act | MITF inh
COc1cncc(-c2cnn3ccc(Nc4ccc(N5CCOCC5)cc4)nc23)c1 | 39* | 0 | 0 | 7
Cc1cccnc1NC(c1ccc([N+](=O)[O-])cc1)c1ccc2cccnc2c1O (stereo unspecified) | 70* | -1 | -2 | 48
O=C(O)c1ccc(-n2cnnn2)cc1Cl | 6 | 2 | 0 | 10
C(=C\c1ccc2c(c1)OCCO2)/c1ccc2c(c1)OCCO2 | 97* | -10 | 1 | 19
CCOc1ccccc1C(=O)Nc1nnc(CNS(=O)(=O)c2ccc(C)cc2)s1 | 2 | -1 | 0 | -5
CCC(C(=O)NCc1ccco1)n1ncn2c(cc3occc32)c1=O (stereo unspecified) | 12 | 1 | 0 | 1
O=C(Nc1ccc2[nH]ncc2c1)[C@@H]1C[C@@H](O)CN1C(=O)c1ccc(Cl)cc1 | 3 | 0 | 0 | 7
CC(=O)c1cccc(-c2cncc(C(=O)NCCN(C(C)C)C(C)C)c2)c1 | 1 | 2 | 0 | -2
Clc1ccc(OCCN2CCOCC2)c(Cl)c1 | -10 | -1 | 0 | 19
CCN(CC)CCSc1nc(-c2ccccc2C)nc2c1c(=O)n(C)c(=O)n2C | 0 | 0 | 0 | 7
CCOC(=O)CSC1=C(C#N)C(c2ccc(C)o2)CC(=O)N1 (stereo unspecified) | 60* | 1 | 0 | 6
O=C(CNC(=O)c1ccccc1F)N/N=C/c1cc(Br)ccc1O | 11 | 0 | -1 | 13
CN1/C(=C/c2cccc[n+]2C)C=Cc2ccccc21 | 71* | 3 | 0 | 12
N#CC1=C(SCC(=O)Nc2ccccc2Cl)NC(=O)CC1c1ccc(F)cc1 (stereo unspecified) | 6 | 0 | 0 | 3
Cc1ccc(C2OC3(C(=O)c4ccccc4C3=O)C(c3ccccc3)C23C(=O)c2ccccc2C3=O)cc1 (stereo unspecified) | 9 | 0 | 0 | 1
O=[N+]([O-])c1cccc(C2SCCN2S(=O)(=O)c2ccc(I)cc2)c1 (stereo unspecified) | -5 | 0 | 0 | 3
CCCCC[n+]1c(/C=C2\Sc3ccccc3N2CC)ccc2ccccc21 | 83* | 3 | 0 | 13
CS(=O)(=O)Nc1ccc(-c2cnc3cccc(Nc4cc(-c5ccccc5)ccn4)c3c2)cc1 | 12 | -1 | 2.4* | 21
O=C(c1ccco1)N1CCN(C(=O)c2ccco2)CC1 | -4 | 0 | 0 | -2
CCCCOC(=O)CSC1=C(C#N)C(c2ccc(Cl)cc2Cl)CC(=O)N1 (stereo unspecified) | 3 | 2 | 0 | 20
CCCCOc1ccccc1C(=O)NNC(=S)NC(C)=O | 16 | -1 | -1 | 38
CCN(CC(=O)Nc1ccc(F)cc1Cl)CC(=O)NC(C)C | 0 | -1 | 0 | 5
O=C1c2ccccc2C(=O)C12OC(c1ccc(Br)cc1)C1(C(=O)c3ccccc3C1=O)C2c1ccc(F)cc1 (stereo unspecified) | -5 | 0 | 0 | 63*
CC(C(=O)Nc1ccncc1)c1ccc([N+](=O)[O-])cc1 (stereo unspecified) | 33* | 4 | 1 | 0
O=S(=O)(/N=C(\Nc1nccs1)c1ccccc1)c1cccs1 | -7 | -3 | 0 | 25
SMILES | TEAD-YAP block | GPR151 activ | FBW7 act | MITF inh
CC(C)N(CCNc1nc(N2CCOCC2)nc2c1ncn2-c1ccsc1)C(C)C | 55* | 0 | 0 | 2
CS(=O)(=O)Nc1cccc(-c2cnn3c(N4CCOCC4)ccnc23)c1 | -1 | -2 | 2.0* | 4
CC(=O)c1cccc(-c2cnn3c(N4CCN(c5ccccn5)CC4)ccnc23)c1 | 3 | -1 | 1.9* | 6
CC(C)C(=O)Nc1nc2c(ncn2C2OC(CO)C(O)C2O)c(=O)[nH]1 (stereo unspecified) | 6 | 3 | 0 | 4
CCOC(=O)c1ccc(NC(=O)c2cccc(S(=O)(=O)N(CC)CC)c2)cc1 | 43* | 1 | 0 | 5
COc1ccc(OCc2nc3c4cc(OC)c(OC)cc4nc(=S)n3[nH]2)cc1 | 1 | 1 | 0 | -1
CC(C)N(CCNc1nc(Nc2ccc(-n3ccnc3)cc2)nc2c1ncn2-c1ccsc1)C(C)C | 51* | 1 | 0 | 15
CCn1nc(-c2ccc(C(F)(F)F)cc2)nc2c(=O)n(C)c(=O)nc1-2 | -2 | -8 | 0 | 15
COC(=O)C1=C(C)N=c2s/c(=C/c3ccc(C)cc3)c(=O)n2C1c1ccccc1Cl (stereo unspecified) | -6 | 1 | 1 | -12
CC1C(=O)NN=C1C(=O)N/N=C\c1cccnc1 (stereo unspecified) | 35* | -1 | 0 | -10
COCCNC(=O)C(c1ccco1)N(C(=O)Cn1nnc2ccccc21)c1cccnc1 (stereo unspecified) | -1 | 0 | 0 | -15
Cn1nccc1Nc1nc(NC2CC2)c2ncn(-c3ccccc3)c2n1 | 40* | -3 | 0 | 6
CCOc1ccc(/C=C2\NC(=S)N(C)C2=O)c(OCC)c1 | 10 | 0 | 0 | 11
CCCCOC(=O)c1cccc(NC(=O)COc2cc(C)c(Cl)c(C)c2)c1 | 1 | -1 | 0 | 14
CCn1c2ccccc2c2cc(CN3CCN(S(=O)(=O)c4ccc(OC)cc4)CC3)ccc21 | 6 | -1 | 0 | -15
Cc1ccc(C)c(OCC(=O)Nc2nccs2)c1 | -14 | -2 | 0 | 12
CCOC(=O)N1CCC(Nc2ncnc3c2c(-c2ccccc2)cn3-c2ccc(F)cc2)CC1 | -17 | -2 | 1 | 17
O=C1CCCN1CCn1cnc2c(NCc3nc4ccccc4[nH]3)nc(Nc3ccc(-n4ccnc4)cc3)nc21 | 39* | 1 | 0 | 4
N#Cc1cc(-c2ccnc(Nc3cccc(NC(=O)N4CCCC4)c3)n2)ccc1N1CCCC1 | 45* | 0 | 0 | 22
COCCCn1c(=O)[nH]c2nc(-c3ccc(C(=O)NCCO)cc3)cnc21 | -1 | 1 | 0 | 4
O=S(=O)(NCc1ccco1)c1cccc(S(=O)(=O)N2CCCC2)c1 | 3 | 0 | 0 | -1
Nc1ccc2nc(NC(=O)c3ccc(Cl)cc3Cl)sc2c1 | 70* | -7 | 0 | 1
CCOc1cc(CO)cc(I)c1OCc1ccc(C(=O)O)cc1 | -2 | 1 | 0 | -5
CCCc1cnc2c(c1SCC(=O)Nc1ccc(F)cc1)c(=O)n(C)c(=O)n2C | -6 | 1 | 0 | -2
O=C(NCCc1ccccc1)c1ccc(OC2CCN(C(=O)c3ccco3)CC2)cc1 | 83* | -1 | 0 | -13
SMILES | TEAD-YAP block | GPR151 activ | FBW7 act | MITF inh
CCOCCCNC(=O)c1ccc2c(c1)nc(C)n2-c1cc(C)ccc1OC | 15 | 2 | 0 | -3
Cc1nc2c(C(=O)Nc3ccc(N4CCOCC4)cc3)snc2c(=O)[nH]1 | 33* | -1 | 0 | -4
CCC1CCC(C(=O)NC(C(=O)NCCc2ccc(S(N)(=O)=O)cc2)C(C)C)CC1 (stereo unspecified) | 40* | -1 | 0 | -16
NNC(=O)c1sc2cccc(Cl)c2c1Cl | 9 | 0 | 0 | 1
CC[n+]1c(/C=C2\Sc3oc4ccccc4c3N2C)ccc2cc(C)ccc21 | 44* | 0 | 0 | 14
COc1ccccc1CN1CCC2(CCC(CNC(=O)C#Cc3ccccc3)O2)CC1 (stereo unspecified) | 0 | 0 | 0 | -4
CN=c1scc(-c2ccccc2F)n1/N=C/c1ccc2c(c1)OCO2 | 94* | -10 | 0 | 14
CCN(CC)S(=O)(=O)c1cc(C(=O)Oc2cccc(NC(=O)c3ccc([N+](=O)[O-])cc3)c2)ccc1C | 36* | -1 | 0 | 6
CCCOC(=O)c1ccc(NC(=O)c2ccc(C(C)(C)C)cc2)cc1 | -58 | 0 | 0 | 11
O=C(Cc1ccccc1)Nc1ncc(Cc2ccccc2)s1 | -1 | -1 | 0 | 6
